Screening data (PubChem)
Pol eta inh-1 – qHTS for Inhibitors of Polymerase Eta. Potency, µM (highest dose often 114 µM), usual class: inhibitors. 390,000 compounds, 1.2% hits. recombinant Pol eta, fluorescent DNA replication assay. DNA polymerase eta (Homo sapiens), Q9Y253
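Pol eta at 10 nM preincubated with compounds 15 min at room temperature; reaction started with fluorescent substrate (50 nM final) and read kinetically at 0 and 10 min.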
FEN1 inh-1 – qHTS Assay for the Inhibitors of Human Flap endonuclease 1 (FEN1). P39748. Recombinant FEN1 flap cleavage, fluorescence, 15 min. Potency, µM (doses to about 114 µM), hits mostly inhibitors. 390,000 compounds, 0.35% hits; note: nearly all actives have a fitted effect of over 65% in size
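With each library titrated from low to high concentration, compounds met 10 nM FEN1 for 15 min at room temperature before 50 nM substrate was added; readings at 0 and 15 min fed four-parameter Hill curve fits.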
Pol kappa inh-1 – qHTS for Inhibitors of Polymerase Kappa | purified Pol kappa, fluorescent DNA synthesis assay, 10 min | Potency, µM (top dose mostly 107 µM), actives largely listed as inhibitors | 400,000 compounds, 0.53% hits
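Here, compound and 10 nM enzyme are combined for 15 min at room temperature; adding 50 nM substrate (final) starts DNA synthesis, tracked by fluorescence at 0 and 10 min against buffer-only wells.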
POLI inh – qHTS for Inhibitors of Polymerase Iota; DNA polymerase iota (Homo sapiens), Q9UNA4; Pol iota fluorescent replication assay, 10 min; Potency, µM (titrated, usually from 115 µM), usual class: inhibitors; 390,000 compounds, 1% hits; AID 588590, 2011
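Fluorescent replication assay read twice, at 0 min and 10 min after adding 50 nM (final) substrate. Enzyme (10 nM) and compounds were first incubated 15 min at room temperature; enzyme-free buffer wells were negative controls.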
WRN helicase inh-1 – qHTS for Inhibitors of WRN Helicase. WRN helicase unwinding, fluorescent forked duplex, kinetic. Potency, µM (top dose mostly 114 µM), most hits filed as inhibitors. 360,000 compounds, 0.46% hits. AID 651768, 2012; note: nearly all actives have a fitted effect of over 55% in size
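Kinetic fluorescence helicase assay: unwinding of a quenched forked DNA duplex (100 nM final) with 2 mM ATP final raises red fluorescence (525/598 nm). Compounds sat 15 min at room temperature with 20 nM WRN beforehand.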
Pol beta inh – qHTS Assay for Inhibitors of DNA Polymerase Beta | Potency, µM (doses to about 114 µM), actives largely listed as inhibitors | Pol beta primer extension/strand displacement, fluorescence kinetic | AID 485314, 2010 | 340,000 compounds, 1.3% hits
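Pol beta (10 nM) was preincubated with compound for 15 min at room temperature. The reaction was then started with 50 nM substrate and read immediately and after a further 10 min at room temperature.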
Pol kappa inh-2 – qHTS for Inhibitors of Polymerase Kappa: Confirmatory Assay for Cherry-picked Compounds | shares compounds with Pol eta inh-1 | purified Pol-kappa, fluorescent strand-displacement substrate | Potency, µM, usual class: inhibitors | 920 compounds, 76% hits | AID 720501, 2013
Pol eta inh-2 – qHTS for Inhibitors of Polymerase Eta: Confirmatory Assay for Cherry-picked Compounds. 2,600 compounds, 64% hits. Potency, µM, usual class: inhibitors. Pol eta primer extension, TAMRA/BHQ fluorescence, 10 min. shares compounds with Pol eta inh-1
FEN1 inh-2 – qHTS Assay for the Inhibitors of FEN1: Confirmatory Assay for Cherry-picked Compounds; AID 720498, 2013; 880 compounds, 79% hits; Potency, µM, usual class: inhibitors; shares compounds with FEN1 inh-1; FEN1 flap cleavage, TAMRA/BHQ2 fluorogenic DNA substrate; note: nearly all actives have a fitted effect of over 60% in size
WRN helicase inh-2 – qHTS for Inhibitors of WRN Helicase: Confirmatory Assay for Cherry-picked Compounds; shares compounds with WRN helicase inh-1; WRN helicase DNA unwinding, fluorescence kinetic; Potency, µM (highest dose often 57.1 µM), usual class: inhibitors; 610 compounds, 63% hits; AID 720497, 2013; note: nearly all actives have a fitted effect of over 65% in size
TO DNA binding – qHTS for Inhibitors of WRN Helicase: Thiazole Orange DNA Binding Counterscreen; thiazole orange DNA binding displacement, fluorescence; Potency, µM (highest dose often 57.1 µM), most hits filed as inhibitors; 610 compounds, 10% hits; shares compounds with WRN helicase inh-1;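 note: drop in dye fluorescence marks compound binding to DNA; nearly all actives have a fitted effect of over 60% in size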
BLM helicase inh – qHTS for Inhibitors of WRN Helicase: BLM Helicase Counterscreen for WRN Inhibitors. Recombinant BLM helicase DNA unwinding, red fluorescence. 610 compounds, 60% hits. AID 720503, 2013. shares compounds with WRN helicase inh-1. Potency, µM (series often up to 57.1 µM), usual class: inhibitors; note: nearly all actives have a fitted effect of over 60% in size
Numbers stand for hits; [ ] = another dose, or the depositor's remark. Sampled rows, rich in hits. Any-hit rate of the full collection: about 2.4%. Calls come from the whole dose curve; as a rule, active = well fitted curve in the direction sought with a large enough effect; inconclusive = small, poorly fitted or top-dose-only effect, or another doubt; inactive = no such curve, though single readings can be large; an effect the other way counts as inactive or inconclusive.

How did CCN(CC)c1ccc(/C=C2\C(=O)c3ccc(C(=O)O)cc3C2=O)cc1 do in these assays?
Pol eta inh-1: 7.94µM; FEN1 inh-1: 39.8µM; Pol kappa inh-1: inconclusive; POLI inh: inconclusive; WRN helicase inh-1: 39.8µM; Pol beta inh: 39.8µM; Pol eta inh-2: 26.9; WRN helicase inh-2: 21.5µM; TO DNA binding: inactive; BLM helicase inh: inconclusive

How did CCOc1cc(-c2ccc3c(c2)OCO3)cc(=[O+]CC)c2c(C)oc(C)c12 do in these assays?
FEN1 inh-1: 44.7µM; Pol kappa inh-1: 50.1µM; POLI inh: 50.1µM; Pol kappa inh-2: inconclusive; Pol eta inh-2: 47.8; FEN1 inh-2: inconclusive

What do the screens show for `N#Cc1c(-c2ccc(Cl)c([N+](=O)[O-])c2)no[n+]1[O-]`?
Pol eta inh-2: 75.7; WRN helicase inh-2: 19.2µM; TO DNA binding: inactive; BLM helicase inh: 21.5µM

What do the screens show for `CCN(CC)S(=O)(=O)c1cccc(NC(=O)COC(=O)/C=C/c2ccco2)c1`?
Pol eta inh-1: inactive; FEN1 inh-1: inactive; Pol kappa inh-1: inactive; POLI inh: inactive; WRN helicase inh-1: inactive; Pol beta inh: inactive

Results for CN(C)c1ccc2nc3ccc(=O)cc-3sc2c1 ?
Pol eta inh-1: 39.8µM; WRN helicase inh-1: 56.2µM; Pol eta inh-2: inconclusive; FEN1 inh-2: 42.6

What do the screens show for `O=C1c2ccccc2C(=O)c2c(O)c(O)cc(O)c21`?
Pol eta inh-1: 31.6µM; FEN1 inh-1: inconclusive; Pol kappa inh-1: 50.1µM; POLI inh: 79.4µM; WRN helicase inh-1: inactive; Pol kappa inh-2: 75.2; Pol eta inh-2: 42.6; FEN1 inh-2: 37.9

How did COCCCNC(=O)c1c(NC(=O)Cc2coc3c(C)c(C)ccc23)sc2c1CCCC2 do in these assays?
Pol eta inh-1: inactive; FEN1 inh-1: inactive; Pol kappa inh-1: inactive; POLI inh: inactive; Pol beta inh: inactive

How did CCN(C(=O)CCn1cnc2onc(-c3ccc(F)cc3)c2c1=O)c1ccc(OC)cc1 do in these assays?
Pol eta inh-1: inactive; FEN1 inh-1: inactive; Pol kappa inh-1: inactive; POLI inh: inactive; Pol beta inh: inactive

Results for Cc1cc(=O)n2nc(-c3ccccc3)sc2n1 ?
Pol eta inh-1: inactive; FEN1 inh-1: inactive; Pol kappa inh-1: inactive; POLI inh: inactive; WRN helicase inh-1: inactive; Pol beta inh: inconclusive

How did Cc1cc(N)c2cc(NC(=O)/C=C/c3ccccc3Cl)ccc2n1 do in these assays?
Pol eta inh-1: inconclusive; FEN1 inh-1: inconclusive; Pol kappa inh-1: inactive; POLI inh: inactive; WRN helicase inh-1: inactive[11.6 µM]; Pol beta inh: 50.1µM; Pol eta inh-2: 67.5; FEN1 inh-2: 75.7

How did CC(=O)OCCN1C(=O)c2c(C)nc3ccc(S(=O)(=O)N4CCOCC4)cc3c2C1=O do in these assays?
Pol kappa inh-1: inactive[12 µM]

What do the screens show for `OCCCNc1c2ccccc2nc2ccccc12`?
Pol eta inh-1: inactive; FEN1 inh-1: 22.4µM; Pol kappa inh-1: 79.4µM; POLI inh: 22.4µM; WRN helicase inh-1: inactive[11.6 µM]; Pol beta inh: 17.8µM; Pol kappa inh-2: inconclusive; FEN1 inh-2: 21.3

What do the screens show for `CCOc1ccc(/C=C2/SC(=S)N(C(C(=O)O)c3ccccc3)C2=O)cc1OCC` (centres undefined)?
Pol eta inh-1: inconclusive; FEN1 inh-1: inactive; Pol kappa inh-1: inactive; POLI inh: inconclusive; WRN helicase inh-1: inactive; Pol beta inh: inactive

How did COc1cccc(CNC(=O)c2cnc(N3CCCCC3)c3ccccc23)c1 do in these assays?
Pol eta inh-1: inactive; FEN1 inh-1: inactive; Pol kappa inh-1: inactive; POLI inh: inactive; Pol beta inh: inactive

What do the screens show for `Oc1ccc(/C=N/Nc2ncnc3c2ncn3Cc2ccccc2)cc1O`?
Pol eta inh-1: 3.16µM; FEN1 inh-1: inactive; Pol kappa inh-1: inconclusive; POLI inh: 2.24µM; WRN helicase inh-1: inconclusive; Pol beta inh: 3.55µM; Pol eta inh-2: 47.8; WRN helicase inh-2: 7.64µM; TO DNA binding: 19.2µM; BLM helicase inh: 2.41µM

What do the screens show for `N=C1/C(=C\c2coc3ccc(O)cc3c2=O)C(=O)N=C2SC=CN12`?
Pol eta inh-1: 12.6µM; FEN1 inh-1: 50.1µM; Pol kappa inh-1: inconclusive; POLI inh: inconclusive; WRN helicase inh-1: 56.2µM; Pol beta inh: 3.98µM; Pol eta inh-2: 19; FEN1 inh-2: inconclusive

What do the screens show for `COC(=O)c1cc(NC(=O)c2ccc3c(c2)NC(=O)c2ccccc2S3)cc(C(=O)OC)c1`?
Pol eta inh-1: 50.1µM; FEN1 inh-1: inactive; Pol kappa inh-1: inactive; POLI inh: inconclusive; Pol beta inh: 6.31µM; Pol kappa inh-2: 9.47; Pol eta inh-2: inconclusive; WRN helicase inh-2: 13.6µM; TO DNA binding: inactive; BLM helicase inh: 1.92µM

What do the screens show for `CO[C@H]1/C=C/O[C@@]2(C)Oc3c(C)c(O)c4c(O)c(c(/C=N\N5CCN(C6CCCC6)CC5)c(O)c4c3C2=O)NC(=O)/C(C)=C\C=C\[C@H](C)[C@H](O)[C@@H](C)[C@@H](O)[C@@H](C)[C@H](OC(C)=O)[C@@H]1C`?
Pol kappa inh-1: inactive[19.4 µM]

Results for CCCc1cc(=O)n2c(C(=O)Nc3ccc(OCC)cc3)c(C(=O)Nc3ccc(C)cc3)sc2n1 ?
Pol eta inh-1: inactive; FEN1 inh-1: inactive; Pol kappa inh-1: inactive; POLI inh: inactive; Pol beta inh: inactive

Results for CCOc1cc(/C=C2\SC(=S)N(C(C(=O)O)c3ccccc3)C2=O)ccc1O (centres undefined) ?
Pol eta inh-1: inconclusive; FEN1 inh-1: inconclusive; Pol kappa inh-1: inconclusive; POLI inh: 28.2µM; WRN helicase inh-1: 56.2µM; Pol beta inh: inconclusive; Pol kappa inh-2: 42.3; FEN1 inh-2: 84.9

What do the screens show for `Cc1ccc2nc(SCC(=O)Nc3ccc(C(N)=O)cc3)[nH]c2c1`?
Pol eta inh-1: inactive; FEN1 inh-1: inactive; Pol kappa inh-1: inactive; POLI inh: inactive; WRN helicase inh-1: inactive; Pol beta inh: inactive
